Key:
Assay in all cases: DAPPL (digital affinity profiling via proximity ligation, sequencing); 10 mM Tris-HCl pH 7.5, 50 mM NaCl, 1 mM DTT, 4% glycerol, room temperature, 30 min; GST-TFs on glutathione beads, 16-mer random dsDNA library, 0.1% formaldehyde crosslink after washing; high values mean tight binding
Conditions in all cases: protein: recombinant; tags: N-terminal GST; dsDNA, one strand shown
FLI1 = biological target: T1, FLI1 (Homo sapiens, UniProt Q01543 1-452)
T1 sequence: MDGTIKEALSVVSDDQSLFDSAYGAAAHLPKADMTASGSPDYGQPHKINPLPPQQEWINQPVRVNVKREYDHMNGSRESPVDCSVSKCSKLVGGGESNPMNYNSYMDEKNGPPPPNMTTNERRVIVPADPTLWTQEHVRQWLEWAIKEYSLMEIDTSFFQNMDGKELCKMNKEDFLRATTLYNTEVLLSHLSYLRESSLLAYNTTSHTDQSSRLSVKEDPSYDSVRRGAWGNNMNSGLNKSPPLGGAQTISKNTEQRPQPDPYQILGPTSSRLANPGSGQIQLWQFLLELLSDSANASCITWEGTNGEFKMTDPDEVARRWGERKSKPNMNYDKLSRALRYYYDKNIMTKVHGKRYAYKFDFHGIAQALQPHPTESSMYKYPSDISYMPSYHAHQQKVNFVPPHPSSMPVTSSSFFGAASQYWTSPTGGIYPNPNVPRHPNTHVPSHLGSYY
Method in brief: (§1)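 Each value of binding signal is a hexamer's read frequency for a factor divided by the same hexamer's frequency in the tag-only sample. Barcoded, bead-captured GST fusions of human transcription factors made in yeast were pooled with that sample and incubated with 200 nmole of a random double-stranded 16-mer DNA library in Tris/NaCl/DTT/glycerol buffer at room temperature for 30 min. Washing, 0.1% formaldehyde crosslinking, proximity ligation, PCR and Illumina NextSeq500 sequencing followed.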

ELK1 = biological target: T2, ELK1 (Homo sapiens, UniProt P19419 1-428)
T2 sequence: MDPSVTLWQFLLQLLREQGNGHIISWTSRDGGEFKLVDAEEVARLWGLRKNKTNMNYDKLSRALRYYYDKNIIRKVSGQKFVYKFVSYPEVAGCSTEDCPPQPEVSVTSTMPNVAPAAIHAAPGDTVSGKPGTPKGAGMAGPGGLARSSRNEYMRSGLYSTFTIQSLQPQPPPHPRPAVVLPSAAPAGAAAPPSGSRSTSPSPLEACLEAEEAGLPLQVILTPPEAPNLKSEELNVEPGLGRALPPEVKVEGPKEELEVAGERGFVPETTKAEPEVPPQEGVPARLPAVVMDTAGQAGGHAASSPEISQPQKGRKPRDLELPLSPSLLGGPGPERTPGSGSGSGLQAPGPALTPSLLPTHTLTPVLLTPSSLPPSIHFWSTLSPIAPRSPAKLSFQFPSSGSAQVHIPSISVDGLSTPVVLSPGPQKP
Method in brief: as §1

GABPA = biological target: T3, GABPA (Homo sapiens, UniProt Q06546 1-454)
T3 sequence: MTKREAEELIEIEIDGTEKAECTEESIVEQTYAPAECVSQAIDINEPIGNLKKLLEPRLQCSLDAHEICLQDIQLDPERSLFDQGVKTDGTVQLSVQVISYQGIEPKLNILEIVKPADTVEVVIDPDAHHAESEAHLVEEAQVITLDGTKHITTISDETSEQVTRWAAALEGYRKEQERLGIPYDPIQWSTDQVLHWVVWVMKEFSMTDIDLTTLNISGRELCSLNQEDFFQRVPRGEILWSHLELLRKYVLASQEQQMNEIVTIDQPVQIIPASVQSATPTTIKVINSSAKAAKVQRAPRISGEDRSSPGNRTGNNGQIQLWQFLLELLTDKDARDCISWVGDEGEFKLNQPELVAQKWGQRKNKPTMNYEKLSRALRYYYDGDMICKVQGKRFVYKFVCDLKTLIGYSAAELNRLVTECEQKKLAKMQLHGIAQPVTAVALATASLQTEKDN
Method in brief: as §1

ERG = biological target: T4, ERG (Homo sapiens, UniProt P11308 1-479)
T4 sequence: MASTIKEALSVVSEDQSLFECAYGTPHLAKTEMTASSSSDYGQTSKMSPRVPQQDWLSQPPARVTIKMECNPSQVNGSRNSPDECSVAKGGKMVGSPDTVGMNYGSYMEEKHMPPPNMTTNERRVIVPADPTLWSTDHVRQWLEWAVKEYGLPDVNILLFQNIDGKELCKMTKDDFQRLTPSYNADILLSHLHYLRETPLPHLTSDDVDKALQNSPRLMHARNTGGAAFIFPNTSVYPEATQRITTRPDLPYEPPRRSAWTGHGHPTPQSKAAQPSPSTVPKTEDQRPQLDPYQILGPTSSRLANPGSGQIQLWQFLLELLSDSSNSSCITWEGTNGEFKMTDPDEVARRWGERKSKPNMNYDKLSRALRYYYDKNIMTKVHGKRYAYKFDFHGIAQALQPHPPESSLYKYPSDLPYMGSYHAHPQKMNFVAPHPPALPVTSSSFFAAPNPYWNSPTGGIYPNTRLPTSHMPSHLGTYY
Method in brief: as §1

ELF1 = ELF1 (Homo sapiens, UniProt P32519 1-619)
Sequence of ELF1 (P32519 whole entry): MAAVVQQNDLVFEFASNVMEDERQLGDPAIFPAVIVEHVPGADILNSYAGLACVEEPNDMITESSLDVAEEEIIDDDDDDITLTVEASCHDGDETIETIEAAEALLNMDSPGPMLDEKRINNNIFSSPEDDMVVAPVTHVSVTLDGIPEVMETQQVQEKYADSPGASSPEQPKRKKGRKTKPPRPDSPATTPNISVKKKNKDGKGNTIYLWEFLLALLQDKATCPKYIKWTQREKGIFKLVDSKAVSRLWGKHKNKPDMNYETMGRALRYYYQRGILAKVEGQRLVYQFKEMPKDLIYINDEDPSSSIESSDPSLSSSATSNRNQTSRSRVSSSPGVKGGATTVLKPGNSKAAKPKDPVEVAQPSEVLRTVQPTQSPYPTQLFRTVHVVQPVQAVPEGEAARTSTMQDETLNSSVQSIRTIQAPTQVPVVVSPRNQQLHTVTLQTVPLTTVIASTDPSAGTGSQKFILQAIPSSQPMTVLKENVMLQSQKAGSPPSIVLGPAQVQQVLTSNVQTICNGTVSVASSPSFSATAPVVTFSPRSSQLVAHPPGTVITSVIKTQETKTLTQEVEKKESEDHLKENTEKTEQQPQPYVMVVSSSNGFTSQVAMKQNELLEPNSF
Method in brief: as §1

EHF = biological target: T5, EHF (Homo sapiens, UniProt Q9NZC4 1-300)
T5 sequence: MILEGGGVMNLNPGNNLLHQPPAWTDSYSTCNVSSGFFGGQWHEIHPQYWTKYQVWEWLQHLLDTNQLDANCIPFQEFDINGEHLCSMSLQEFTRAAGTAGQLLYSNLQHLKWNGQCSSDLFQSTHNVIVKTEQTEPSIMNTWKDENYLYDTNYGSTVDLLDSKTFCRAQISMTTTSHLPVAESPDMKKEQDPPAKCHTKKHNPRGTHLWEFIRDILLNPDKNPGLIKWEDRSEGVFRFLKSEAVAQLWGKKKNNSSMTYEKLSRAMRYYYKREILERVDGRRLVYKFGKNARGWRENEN
Method in brief: as §1

SPI1 = SPI1 (Homo sapiens, UniProt P17947 1-270)
Method in brief: as §1

SPIB = SPIB (Homo sapiens, UniProt Q01892 1-262)
Sequence of SPIB (Q01892 whole entry): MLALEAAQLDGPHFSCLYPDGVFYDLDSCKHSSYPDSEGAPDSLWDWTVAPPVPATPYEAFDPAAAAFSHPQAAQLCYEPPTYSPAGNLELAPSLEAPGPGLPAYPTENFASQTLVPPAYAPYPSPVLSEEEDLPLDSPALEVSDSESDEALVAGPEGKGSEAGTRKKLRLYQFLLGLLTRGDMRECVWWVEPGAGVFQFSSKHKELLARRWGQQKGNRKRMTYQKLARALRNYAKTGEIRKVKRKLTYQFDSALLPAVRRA
Method in brief: as §1

ELK3 = biological target: T6, ELK3 (Homo sapiens, UniProt P41970 1-407)
T6 sequence: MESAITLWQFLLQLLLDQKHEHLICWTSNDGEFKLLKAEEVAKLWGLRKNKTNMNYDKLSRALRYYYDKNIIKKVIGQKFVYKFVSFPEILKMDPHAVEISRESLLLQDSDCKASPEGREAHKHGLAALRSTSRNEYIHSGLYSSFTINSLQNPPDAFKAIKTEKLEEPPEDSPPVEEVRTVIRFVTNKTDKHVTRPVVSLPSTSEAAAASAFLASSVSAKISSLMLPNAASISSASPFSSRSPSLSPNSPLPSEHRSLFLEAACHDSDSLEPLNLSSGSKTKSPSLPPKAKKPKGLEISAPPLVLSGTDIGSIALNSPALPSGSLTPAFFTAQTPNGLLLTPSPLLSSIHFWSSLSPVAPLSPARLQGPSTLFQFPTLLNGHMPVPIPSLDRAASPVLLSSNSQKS
Method in brief: as §1

## TCGATT
FLI1
  binding signal: 1.12 fold enrichment (6-mer frequency, TF over GST control)
ELK1
  binding signal: 1.11 fold enrichment (6-mer frequency, TF over GST control)
GABPA
  binding signal: 1.13 fold enrichment (6-mer frequency, TF over GST control)
ERG
  binding signal: 1.12 fold enrichment (6-mer frequency, TF over GST control)
ELF1
  binding signal: 1.12 fold enrichment (6-mer frequency, TF over GST control)
EHF
  binding signal: 1.05 fold enrichment (6-mer frequency, TF over GST control)
SPI1
  binding signal: 1.08 fold enrichment (6-mer frequency, TF over GST control)
SPIB
  binding signal: 1.15 fold enrichment (6-mer frequency, TF over GST control)
ELK3
  binding signal: 1.06 fold enrichment (6-mer frequency, TF over GST control)

Source: article PMC7862700, “An all-to-all approach to the identification of sequence-specific readers for epigenetic DNA modifications on cytosine”
